{"source": "the supplement of paper PMC8728848", "binders": {"B1": {"name": "BT3172pd (Bacteroides thetaiotaomicron) (protein)", "chain": "MLPLRAEHYYYKQISLKEGLPSNVRCILRDEQGFIWIGTKAGLGKFDGHQLKRYKHQANDPHSLLHNLIYQIAEDKQHNIWILTEKGIARYQQQSNNFTFPTDEEGNYITAYSFCLVPDGILFGGKDRIYKYSYKDSSLRLLQYFNANSFKITALSVWDSKTLLCCSRWTGLYLVDLQTGEHRRPPFDCGPEITSMITDSKNRIWIAPYSGGLRCYSRDGKLSASYTTHNSSLSNDIVLSLAEREEQLWIGTDGGGINILHPETGEISQLEYIPGRENYSLPANSILCLHNDYNNNVWAGSTCNGLISIREVSMKTYTDVVPGNDRGLSNGTVRSLYRQSPDSIWIGTDGGGINLFSPHTEKFTHYSSTWGDKVAFISGFTPGKLLISLFSKGVFVFNPATGEKQPFTIIDKETTTRLCNRGKSVNLYQNTPNTVLFLGDHIYQYHLKEKKFSTITEEEGKDIVGTLVPFDHQENLTYINDIKHIYELDDQTSRLKTVFECYTDTVISSVSHDEQGHFWIGSNFGLIHYDPVLKSRTLVPTNLFTEINMVLCDQKGKVWIGVDNMLFAYFIKEQKFVLFGESNGAIQNEYLPNARLVNEQGDAYIGGVKGMLRIDGQLLLNTSEMPELQLLDITINGESANHEWYNHPAKISVPWNSNISIRIMSREEDIFRQKIYRYQIEGLNNEYTESYNPELVIRSLLPGSYRIMASCTAKDGSWIPDQQVLELTVLPPWYRTHHHHHH"}}, "experiment_in_all_cases": "glycan array binding signal (z-score within array); higher = stronger binding", "settings_in_all_cases": "glycan notation: IUPAC condensed, linker removed", "key": {"[1]": {"molecular_target": "Fuc(a1-2)Gal(b1-3)GalNAc(b1-3)Gal", "how_it_was_run": "(§1)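 Glycan array data were curated from 3228 arrays in the Consortium for Functional Glycomics database and kept only where the protein sequence was available. Glycan names were converted to IUPAC-condensed notation, and columns mapping to the same glycan were averaged. The binding signal is a within-array Z-score, averaged across arrays of the same protein sequence at different concentrations or buffers and across linkers. Negative Z-scores can be read as non-binding.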"}, "[2]": {"molecular_target": "Fuc(a1-2)Gal(b1-4)GlcNAc(b1-3)Gal(b1-4)GlcNAc(b1-3)Gal(b1-4)GlcNAc", "how_it_was_run": "as §1"}, "[3]": {"molecular_target": "Fuc(a1-2)Gal(b1-4)GlcNAc(b1-3)GalNAc", "how_it_was_run": "as §1"}, "[4]": {"molecular_target": "Fuc(a1-2)Gal(b1-4)[Fuc(a1-3)]GlcNAc(b1-3)Gal(b1-4)[Fuc(a1-3)]GlcNAc", "how_it_was_run": "as §1"}, "[5]": {"molecular_target": "Fuc(a1-2)[Gal(a1-3)]Gal(b1-3)GalNAc", "how_it_was_run": "as §1"}, "[6]": {"molecular_target": "Fuc(a1-2)[Gal(a1-3)]Gal(b1-4)GlcNAc", "how_it_was_run": "as §1"}, "[7]": {"molecular_target": "Fuc(a1-2)[Gal(a1-3)]Gal(b1-4)GlcNAc(b1-3)[Fuc(a1-2)[Gal(a1-3)]Gal(b1-4)GlcNAc(b1-6)]GalNAc", "how_it_was_run": "as §1"}, "[8]": {"molecular_target": "Fuc(a1-2)[Gal(a1-3)]Gal(b1-4)[Fuc(a1-3)]GlcNAc(b1-3)GalNAc", "how_it_was_run": "as §1"}, "[9]": {"molecular_target": "Fuc(a1-2)[GalNAc(a1-3)]Gal(b1-4)GlcNAc", "how_it_was_run": "as §1"}, "Fuc(a1-3)GlcNAc": {"molecular_target": "Fuc(a1-3)GlcNAc", "how_it_was_run": "as §1"}, "[10]": {"molecular_target": "Fuc(a1-3)[Gal(b1-4)]GlcNAc(b1-2)Man(a1-3)[Fuc(a1-3)[Gal(b1-4)]GlcNAc(b1-2)Man(a1-6)]Man(b1-4)GlcNAc(b1-4)[Fuc(a1-6)]GlcNAc", "how_it_was_run": "as §1"}, "Gal(a1-2)Gal": {"molecular_target": "Gal(a1-2)Gal", "how_it_was_run": "as §1"}, "Gal(a1-3)Gal(b1-4)Glc": {"molecular_target": "Gal(a1-3)Gal(b1-4)Glc", "how_it_was_run": "as §1"}, "Gal(a1-3)Gal(b1-4)GlcNAc": {"molecular_target": "Gal(a1-3)Gal(b1-4)GlcNAc", "how_it_was_run": "as §1"}, "[11]": {"molecular_target": "Gal(a1-3)Gal(b1-4)[Fuc(a1-3)]GlcNAc(b1-2)Man(a1-3)[Gal(a1-3)Gal(b1-4)[Fuc(a1-3)]GlcNAc(b1-2)Man(a1-6)]Man(b1-4)GlcNAc(b1-4)GlcNAc", "how_it_was_run": "as §1"}, "[12]": {"molecular_target": "Gal(a1-3)[Gal(a1-4)]Gal(b1-4)GlcNAc", "how_it_was_run": "as §1"}, "[13]": {"molecular_target": "Gal(b1-3)GlcNAc(b1-6)[Gal(b1-3)]GalNAc", "how_it_was_run": "as §1"}, "[14]": {"molecular_target": "Gal(b1-4)GlcNAc(b1-2)Man(a1-3)[Gal(b1-4)GlcNAc(b1-2)Man(a1-6)]Man(b1-4)GlcNAc(b1-4)[Fuc(a1-6)]GlcNAc", "how_it_was_run": "as §1"}, "[15]": {"molecular_target": "Gal(b1-4)GlcNAc(b1-2)Man(a1-3)[Man(a1-6)]Man(b1-4)GlcNAc(b1-4)GlcNAc", "how_it_was_run": "as §1"}, "[16]": {"molecular_target": "Gal(b1-4)GlcNAc(b1-2)Man(a1-6)[GlcNAc(b1-2)Man(a1-3)]Man(b1-4)GlcNAc(b1-4)GlcNAc", "how_it_was_run": "as §1"}, "[17]": {"molecular_target": "Gal(b1-4)GlcNAc(b1-2)[Gal(b1-4)GlcNAc(b1-4)]Man(a1-3)[GlcNAc(b1-4)][Gal(b1-4)GlcNAc(b1-2)Man(a1-6)]Man(b1-4)GlcNAc(b1-4)GlcNAc", "how_it_was_run": "as §1"}, "[18]": {"molecular_target": "Gal(b1-4)GlcNAc(b1-3)Gal(b1-4)GlcNAc(b1-3)Gal(b1-4)GlcNAc(b1-3)Gal(b1-4)GlcNAc(b1-3)Gal(b1-4)GlcNAc(b1-2)Man(a1-3)[Gal(b1-4)GlcNAc(b1-3)Gal(b1-4)GlcNAc(b1-3)Gal(b1-4)GlcNAc(b1-3)Gal(b1-4)GlcNAc(b1-3)Gal(b1-4)GlcNAc(b1-2)Man(a1-6)]Man(b1-4)GlcNAc(b1-4)GlcNAc", "how_it_was_run": "as §1"}, "[19]": {"molecular_target": "Gal(b1-4)GlcNAc(b1-3)Gal(b1-4)GlcNAc(b1-3)GalNAc", "how_it_was_run": "as §1"}, "[20]": {"molecular_target": "Gal(b1-4)GlcNAc(b1-3)Gal(b1-4)[Fuc(a1-3)]GlcNAc(b1-3)Gal(b1-4)[Fuc(a1-3)]GlcNAc", "how_it_was_run": "as §1"}, "Gal3S(b1-4)GlcNAc": {"molecular_target": "Gal3S(b1-4)GlcNAc", "how_it_was_run": "as §1"}, "GalNAc(a1-3)GalNAc": {"molecular_target": "GalNAc(a1-3)GalNAc", "how_it_was_run": "as §1"}, "[21]": {"molecular_target": "GalNAc(b1-4)GlcNAc(b1-2)Man(a1-3)[GalNAc(b1-4)GlcNAc(b1-2)Man(a1-6)]Man(b1-4)GlcNAc(b1-4)GlcNAc", "how_it_was_run": "as §1"}, "[22]": {"molecular_target": "GalNAc3S(b1-4)[Fuc(a1-3)]GlcNAc", "how_it_was_run": "as §1"}, "[23]": {"molecular_target": "Glc(a1-6)Glc(a1-6)Glc(a1-6)Glc", "how_it_was_run": "as §1"}, "[24]": {"molecular_target": "GlcA3S(b1-3)Gal(b1-4)GlcNAc(b1-2)Man", "how_it_was_run": "as §1"}}, "note": "Many of the other results were omitted from the sample, so the strongest signals are more common in it than they were."}
{"binder": "B1", "values": [{"measurement": "glycan array binding signal (z-score)", "setting": "[1]", "value": -1.16}, {"measurement": "glycan array binding signal (z-score)", "setting": "[2]", "value": -0.03}, {"measurement": "glycan array binding signal (z-score)", "setting": "[3]", "value": -0.024}, {"measurement": "glycan array binding signal (z-score)", "setting": "[4]", "value": -0.649}, {"measurement": "glycan array binding signal (z-score)", "setting": "[5]", "value": 0.258}, {"measurement": "glycan array binding signal (z-score)", "setting": "[6]", "value": -0.52}, {"measurement": "glycan array binding signal (z-score)", "setting": "[7]", "value": 5.41}, {"measurement": "glycan array binding signal (z-score)", "setting": "[8]", "value": -0.194}, {"measurement": "glycan array binding signal (z-score)", "setting": "[9]", "value": -0.511}, {"measurement": "glycan array binding signal (z-score)", "setting": "Fuc(a1-3)GlcNAc", "value": -0.076}, {"measurement": "glycan array binding signal (z-score)", "setting": "[10]", "value": 2.04}, {"measurement": "glycan array binding signal (z-score)", "setting": "Gal(a1-2)Gal", "value": -0.237}, {"measurement": "glycan array binding signal (z-score)", "setting": "Gal(a1-3)Gal(b1-4)Glc", "value": -0.327}, {"measurement": "glycan array binding signal (z-score)", "setting": "Gal(a1-3)Gal(b1-4)GlcNAc", "value": -0.339}, {"measurement": "glycan array binding signal (z-score)", "setting": "[11]", "value": 2.4}, {"measurement": "glycan array binding signal (z-score)", "setting": "[12]", "value": 2.39}, {"measurement": "glycan array binding signal (z-score)", "setting": "[13]", "value": -0.299}, {"measurement": "glycan array binding signal (z-score)", "setting": "[14]", "value": -0.075}, {"measurement": "glycan array binding signal (z-score)", "setting": "[15]", "value": -0.349}, {"measurement": "glycan array binding signal (z-score)", "setting": "[16]", "value": 0.924}, {"measurement": "glycan array binding signal (z-score)", "setting": "[17]", "value": -0.47}, {"measurement": "glycan array binding signal (z-score)", "setting": "[18]", "value": 5.07}, {"measurement": "glycan array binding signal (z-score)", "setting": "[19]", "value": -0.264}, {"measurement": "glycan array binding signal (z-score)", "setting": "[20]", "value": -0.565}, {"measurement": "glycan array binding signal (z-score)", "setting": "Gal3S(b1-4)GlcNAc", "value": 0.279}, {"measurement": "glycan array binding signal (z-score)", "setting": "GalNAc(a1-3)GalNAc", "value": -0.288}, {"measurement": "glycan array binding signal (z-score)", "setting": "[21]", "value": -0.134}, {"measurement": "glycan array binding signal (z-score)", "setting": "[22]", "value": 6.05}, {"measurement": "glycan array binding signal (z-score)", "setting": "[23]", "value": 0.665}, {"measurement": "glycan array binding signal (z-score)", "setting": "[24]", "value": -0.286}]}
